# Assay outcomes from PubChem BioAssay.
# Only a selection was taken, and hits are over-represented in it overall.
# G9a block: G9a (human) methyltransferase inhibition; Q96KQ7; G9a H3K9 monomethylation, AlphaScreen, 2 h; Potency, µM (titrated, usually from 102 µM), for the others: at the top dose activity, negative = inhibition, hits mostly inhibitors; 8.8% of 350,000 active; further: on the % scale 0 is the no-effect control and ±100 the full control effect; nearly all actives have a fitted effect of over 75% in size
#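 Chemiluminescent proximity detection of H3K9 monomethylation, read after 10 min bead incubation in the dark. Reaction: 20 nM G9a, 500 nM biotin-H3K9 peptide, 20 uM SAM cofactor, 2 h, room temperature, following 15 min enzyme-compound preincubation.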
# 12-LOX inh: inhibitors of human 12S-lipoxygenase ALOX12; AID 1671190; Potency, µM (series often up to 108 µM), for the others: top-dose activity change, negative = inhibition, usual class: inhibitors; 1.1% of 580,000 active; purified 12hLO, xylenol orange hydroperoxide absorbance; further: on the % scale 0 is the no-effect control and ±100 the full control effect
# Target sequence (P18054 whole entry, looked up): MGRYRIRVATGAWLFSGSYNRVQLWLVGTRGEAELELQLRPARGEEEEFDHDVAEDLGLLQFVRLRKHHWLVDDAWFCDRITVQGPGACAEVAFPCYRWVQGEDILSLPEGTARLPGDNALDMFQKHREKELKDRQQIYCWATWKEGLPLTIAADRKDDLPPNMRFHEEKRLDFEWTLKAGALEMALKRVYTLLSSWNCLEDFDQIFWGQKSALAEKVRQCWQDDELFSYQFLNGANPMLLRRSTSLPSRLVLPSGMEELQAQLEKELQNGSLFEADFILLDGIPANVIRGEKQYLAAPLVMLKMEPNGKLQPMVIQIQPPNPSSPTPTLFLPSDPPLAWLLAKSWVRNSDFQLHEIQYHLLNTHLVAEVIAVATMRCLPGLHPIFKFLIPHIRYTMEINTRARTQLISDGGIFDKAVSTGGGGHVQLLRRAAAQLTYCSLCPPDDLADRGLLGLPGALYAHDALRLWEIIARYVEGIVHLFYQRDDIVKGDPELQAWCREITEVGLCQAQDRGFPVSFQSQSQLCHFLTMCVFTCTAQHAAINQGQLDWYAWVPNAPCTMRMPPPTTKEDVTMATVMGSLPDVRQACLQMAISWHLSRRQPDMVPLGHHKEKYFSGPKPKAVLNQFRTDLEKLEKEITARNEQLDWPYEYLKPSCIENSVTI
#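 Hydroperoxide product was detected by ferrous iron/xylenol orange as the 573 to 405 nm absorbance ratio. Arachidonic acid at 40 uM (final) was turned over for 30 min at room temperature by 150 nM human 12hLO, pH 7.0 Hepes buffer, after 15 min compound preincubation.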
# VDR inhibitor: vitamin D3 receptor (human) inhibition; P11473; VDR-SRC2-3 peptide fluorescence polarization, 2 h; Potency, µM, for the others: max response, negative = inhibition, hits mostly inhibitors; 0.93% of 400,000 active; AID 504847; further: on the % scale 0 is the no-effect control and ±100 the full control effect
#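 FP read-out; VDR + SRC2-3 coactivator peptide; 23 nl compound by pintool; 2 h RT incubation; reagents held at 4 deg C, protected from light.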
# Sfp inh: inhibitors of Bacillus subtilis Sfp phosphopantetheinyl transferase; Q9F4F7; Biochemical Sfp PPTase activity, qHTS; Potency, µM, for the others: largest response in the series, negative = inhibition, hits mostly inhibitors; 3.5% of 310,000 active; AID 1490;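 further: the enzyme is Sfp with the accession as filed and its product quenches rhodamine fluorescence; 0% = enzyme reaction without inhibitor and -100% = no enzyme wells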
#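 Fluorescence-quenching assay: 15 nM Sfp-PPTase preincubated 15 min at room temperature with compound, then 5 uM rhodamine-CoA and 12.5 uM BHQ-2-labelled YbbR peptide added. Fluorescence (ex 525/em 598 nm) read at start and after 30 min; difference gives rate.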
# GRP78 ERSR act: induces the endoplasmic reticulum stress response in human glioma cells | Potency, µM, for the others: at the highest dose activation, usual class: activators | U87-MG GRP78 promoter luciferase reporter, 16 h | 0.02% of 420,000 active; further: series mostly up to about 76 µM; % of control where 0% means no effect; nearly all actives have a fitted effect of over 35% in size
#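 ERSR induction read as luciferase luminescence (Bright-Glo, 10 min at room temperature) in stably transfected human U87-MG glioma cells exposed to compounds for 16 h, using GRP78 as sensor.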
# The depositor's hits bear a star; ? = inconclusive; / = no result shown; [ ] = dose if it differs, or a comment. The call rests on the fitted dose curve; in most records, active means well fitted curve in the direction sought with a large enough effect; inconclusive means small, poorly fitted or top-dose-only effect, or another doubt; inactive means no such curve, though single readings can be large; an effect the other way counts as inactive or inconclusive. Potency means the concentration at half of the fitted maximal effect.
SMILES,G9a block,12-LOX inh,VDR inhibitor,Sfp inh,GRP78 ERSR act
N#CC1=C2SCN(C3CCCCC3)CN2C(=O)CC1c1ccc(F)cc1 (configuration not stated),2.5µM*,?,18µM*,/,0%
Cc1ccccc1-c1n[nH]c(=S)n1Cc1ccccc1,/,?,9%,-2%,-1%
CC1CCCCN1S(=O)(=O)c1ccc(C(=O)Nc2ccc3ccccc3n2)cc1 (configuration not stated),/,-28%,/,/,/
O=C1c2c(nc(COc3ccccc3)n2Cc2ccccc2)NCCN1CC1CC1,/,26%[176 µM],/,/,/
CCSc1cc(N2CCCC2)nc(-c2ccc(Cl)cc2)n1,-10%[0.501 µM],-10%,-9%,/,-4%
O=S(=O)(NCc1ccc2c(c1)OCO2)c1cccc(S(=O)(=O)N2CCOCC2)c1,40µM*,?,-11%,5%,-1%
CCCC(=O)Nc1nnc(SCC(=O)N2C(C)CCCC2C)s1 (configuration not stated),6%,12%,-4%,15%,-3%
Cc1nc(C/C(=N\N)c2ccc(O)cc2O)cs1,32µM*,9%,4%,-15%,2%
C/C(CCN1CCCCc2nc(C)c(C)cc21)=N\OC[C@@H](O)[C@H]1O[C@@H]2OC(C)(C)O[C@@H]2[C@H]1O,50µM*,/,/,13%,/
CC1CCCN(c2c([N+](=O)[O-])cc(C(=O)O)cc2[N+](=O)[O-])C1 (configuration not stated),-24%,-1%,-14%,-16%,-3%
CC(C)C(=O)N/N=C/c1ccc(OCc2ccccc2)cc1,-5%,0%,1%,8%,2%
CN(Cc1ccco1)c1ncncc1-c1ccccc1Cl,30%[0.501 µM],?,28µM*,79µM*,0%
CCN(CC)S(=O)(=O)c1ccc(C)c(NC(=O)CNc2cccc(S(=O)(=O)N3CCCC3)c2)c1,-8%,-19%,-2%,/,-4%
CN(C)CCCOC(=O)COc1ccccc1,/,-13%,/,/,/
N#C/C(=C\c1ccc(O)c(I)c1)c1nc2ccccc2[nH]1,/,-22%,/,/,/
CN(C)CCCN(Cc1cc2cc3c(cc2[nH]c1=O)OCO3)C(=S)Nc1cccc(Cl)c1,50µM*,-29%,-13%,-10%,-7%
CCOC(=O)N1CCN(C(=O)c2ccc3c(=O)n(-c4ccccc4F)c(=S)[nH]c3c2)CC1,50µM*,-3%,-6%,-9%,0%
COCC(=O)N[C@@H]1C[C@H](Cn2cc(CN3CCS(=O)(=O)CC3)nn2)[C@@H](O)[C@H]1O,/,68%,/,/,/
CC(C)c1cc(=O)oc2cc(OCC(=O)N3CCCCC3)ccc12,/,21%,/,/,/
Fc1ccc(C2c3[nH]c4ccccc4c3CCN2Cc2cccn2-c2ncccn2)cc1 (configuration not stated),/,-13%,5%,3%,0%
CCc1ccccc1N/N=C(/c1ccccc1)c1ccc(Br)cc1,/,7.9µM*,/,/,/
CCOC(=O)/C(=C\c1cccnc1)C(=O)c1cc(C(C)=O)c(Nc2ccccc2)s1,10µM*,/,7.9µM*,40µM*,-13%
O=C(CSc1nc2ccc([N+](=O)[O-])cc2[nH]1)NC1CCCCCC1,45µM*,-29%,-15%,23%,-4%
CCN(CC)CCCC(C)NC(=O)c1cccc(S(=O)(=O)N2CCc3ccccc32)c1 (configuration not stated),45µM*,0%,-3%,2%,0%
CCNc1ccc(S(=O)(=O)NCCN(C)C)cc1[N+](=O)[O-],-4%,1%,-13%,8%,-5%
SMILES,G9a block,12-LOX inh,VDR inhibitor,Sfp inh,GRP78 ERSR act
O=c1/c(=C\c2ccc(O)cc2)sc2n1C(c1ccccc1)C(c1ccccc1)=NN=2 (configuration not stated),45µM*,?,-6%,50µM*,2%
COc1ccc(CCNc2nc(C)cc(=O)[nH]2)cc1OC,/,-7%,3%,/,-5%
O=[N+]([O-])c1ccccc1SN(Cc1ccccc1)c1ccccn1,20µM*,-2%,-8%,-18%,-2%
COc1ccc(C(=O)N2CCN(CCCc3ccccc3)CC2)cc1OC,16µM*,?,5%,?,-4%
CCN(CC)c1ccc(/C=N/NC(=O)CNC(=O)c2ccc3c(c2)OCCO3)cc1,45µM*,8%,-17%,4%,-2%
COC(=O)C1=C(C)N(Cc2ccccc2)C(=S)NC1c1cccc(Br)c1 (configuration not stated),/,40µM*,/,/,/
O=C(NC1CC1)C1CCN(S(=O)(=O)c2cc(Cl)ccc2Cl)CC1,13µM*,-12%,9%,-20%,-5%
Cc1ccc(OCCNC(=O)/C=C/c2ccco2)cc1C,/,73%,?,10µM*,-3%
CC(C)CNc1cc(N2CCCC2)ccc1[N+](=O)[O-],11µM*,-4%[57.4 µM],-3%,-26%,3%
CCNC(=S)NNC(=O)CSc1nc2ccccc2[nH]1,45µM*,-2%,-2%,13%,0%
O=C(O)c1ccccc1NC(=S)NC(=O)c1sc2ccccc2c1Cl,10µM*,19%,?,45µM*,-3%
CCOC(=O)NCc1ccc2c(c1)cc(C)n2C,16%[12.7 µM],-8%,-11%,-7%,1%
O=C1/C(=C/c2cccnc2)Oc2cc(OS(=O)(=O)c3ccccc3)ccc21,?,/,50µM*,-24%,1%
c1ccc(Nc2cccc(Nc3ccccc3)c2)cc1,16µM*,?,6%,13%,6%
COc1ccc(CN2C(=O)CO[C@H]3CN(Cc4c[nH]c5ccccc45)C[C@H]32)cc1,/,40µM*,/,/,/
O=S(=O)(N[C@@H]1C[C@H](Cn2cc(-c3cccnc3)nn2)[C@@H](O)[C@H]1O)c1ccccc1,/,20µM*,/,/,/
CCOc1ccc(-c2nnc3ccc(SCc4ccc(C(=O)OC)o4)nn23)cc1,11µM*,?,-6%,11µM*,-4%
COC(=O)c1ccc(C2C(C(=O)OC)C(=O)CC(C)(O)C2C(=O)OC)cc1 (configuration not stated),/,-53%,/,/,/
O=C(CSc1nccc(=O)[nH]1)c1ccccc1Br,7.9µM*,2%,?,50µM*,6%
CCn1c(SCC(=O)N(C)CCOc2ccc(Br)cc2)nnc1C1CC1,/,26%,/,/,/
COc1ccc(-c2csc(Nc3ccccc3)[n+]2CC(O)c2ccc([N+](=O)[O-])cc2)cc1 (configuration not stated),14µM*,?,5%,-7%,-7%
CN1C2=NCCN2C(=O)c2ccccc21,1%,8%,-7%,11%,-3%
COc1ccc(/C=N/N(Cc2ccccc2)c2ccccc2)cc1O,28µM*,?,?,18%,2%
CCNC(=S)N/N=C(\C)c1cc2ccccc2o1,12%[59 µM],?,-13%,10%,-1%
O=C(CCC1CCCC1)NCC(=O)N1CCCCCCNC(=O)CC1c1ccccc1 (configuration not stated),/,24%,/,/,/
SMILES,G9a block,12-LOX inh,VDR inhibitor,Sfp inh,GRP78 ERSR act
Cc1ccc(NC2=C/C(=N\S(=O)(=O)c3cccs3)c3ccccc3C2=O)c(C)c1,7.9µM*,/,-14%,-7%,-12%
CCC(C)NS(=O)(=O)c1c(C)cc(N2C(=O)CCS2(=O)=O)cc1C (configuration not stated),/,23%,/,/,/
Cc1cccc(Oc2nc(-c3ccncc3)nc3ccccc23)c1,/,?,3%,?,-6%
CN1CC(=O)N(C2CCC2)Cc2c1ncnc2N1CCC(Cc2ccccc2)CC1,/,2%,/,/,/
CSc1nc2ccccc2n1CC(=O)N1CCCCC1,1%,41%,16%,5%,-5%
C=CCN(CC=C)S(=O)(=O)c1ccc(NC(=S)NC(=O)c2ccco2)cc1,6%[2.33 µM],?,0%,-20%,1%
OCCc1ccc(O)cc1,-5%[59 µM],8%,22%,/,-1%
